Activity calls are given as the source filed them. Unless noted, how the calls were made is not given here.
Experiments:
[1] = HepG2 liver cancer cell viability effects, profiling panel, resazurin fluorescence, 24 h, PK04 Diversity Set (AID 1172); conditions: higher = more signal; further: test concentration not given here
[2] = basal S. cerevisiae growth modulation, no modifier, primary screen, OD600, strain BY4716, 24 h, basal condition (AID 1173); conditions: OD600, 24 h, higher = more signal, called active from +8 up or from −8 down
[3] = MM1S myeloma cell viability, profiling panel, resazurin fluorescence, basal, 24 h, PK04 Diversity Set (AID 1174); conditions: higher = more signal, called active from +8 up or from −8 down;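 further: MM1S multiple myeloma cell line; test concentration not given here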
[4] = target: Dihydroorotate dehydrogenase (quinone), mitochondrial (Plasmodium falciparum (isolate 3D7)) (UniProt Q08210); test: PfDHODH enzyme inhibitors, primary screen, biochemical, C-terminal His tag, absorbance 600 nm (AID 1175); conditions: DCIP absorbance 600 nm, higher = more signal, called active from +8 up or from −8 down;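 further: recombinant parasite enzyme with a five histidine tag at its C terminus; test concentration not given here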
Sequence of Dihydroorotate dehydrogenase (quinone), mitochondrial (Plasmodium falciparum (isolate 3D7)) (Q08210 whole entry, looked up): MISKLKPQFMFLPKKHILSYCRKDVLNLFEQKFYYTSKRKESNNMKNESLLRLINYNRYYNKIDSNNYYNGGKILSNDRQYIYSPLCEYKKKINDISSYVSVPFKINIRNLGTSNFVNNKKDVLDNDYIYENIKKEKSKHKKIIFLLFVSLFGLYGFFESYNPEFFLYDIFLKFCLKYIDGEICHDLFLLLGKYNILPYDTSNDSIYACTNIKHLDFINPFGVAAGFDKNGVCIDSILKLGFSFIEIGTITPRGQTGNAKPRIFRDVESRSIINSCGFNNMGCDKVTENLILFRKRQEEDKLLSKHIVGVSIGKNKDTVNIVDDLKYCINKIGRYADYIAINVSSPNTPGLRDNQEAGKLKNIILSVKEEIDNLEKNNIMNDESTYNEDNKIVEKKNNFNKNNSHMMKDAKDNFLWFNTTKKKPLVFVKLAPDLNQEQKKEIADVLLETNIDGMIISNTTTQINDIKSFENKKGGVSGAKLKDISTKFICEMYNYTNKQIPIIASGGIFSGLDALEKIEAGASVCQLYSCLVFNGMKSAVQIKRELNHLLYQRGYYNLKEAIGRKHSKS

[5] = P. aeruginosa biofilm formation inhibitors, primary screen, strain PAO1, LB-PBS medium, absorbance 600 nm (AID 1176); further: test concentration not given here; conditions: P. aeruginosa PAO1 growth/biofilm, A600, 12 h; higher = more signal
[6] = S. cerevisiae RM11-1a growth modifiers, primary screen, strain RM11-1a, OD600, basal, 24 h (AID 1177); conditions: OD600, 24 h, higher = more signal, called active from +8 up or from −8 down;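 further: cultures grown under basal conditions with no added stressor; test concentration not given here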
[7] = E. coli acrAB mutant growth effects, primary screen, E. coli filamentation inducers, strain DRC39, OD650, 24 h (AID 1178); conditions: higher = more signal, called active from +8 up or from −8 down;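 further: growth measured as culture turbidity by optical density at 650 nm; test concentration not given here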
[8] = E. coli acrAB mutant growth effects, primary screen, E. coli filamentation inducers, strain DRC39, OD650, 48 h (AID 1179);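 further: screen aims at cell division blockers that make cells filament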; conditions: E. coli DRC39 delta-acrAB growth, higher = more signal, called active from +8 up or from −8 down
[9] = RPMI8226 myeloma cell viability, profiling panel, resazurin fluorescence, basal, 24 h, PK04 Diversity Set (AID 1180); conditions: higher = more signal;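 further: RPMI8826 multiple myeloma cell line at 5000 cells per well; test concentration not given here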
[10] = target: E3 ubiquitin-protein ligase XIAP (Homo sapiens) (UniProt P98170); test: XIAP binders, primary screen, biophysical, small-molecule microarray, fluorescence 635 nm (AID 1181); conditions: small-molecule microarray binding, higher = more signal;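 further: score merges 667 nm emission and signal to noise over triplicate slides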
Sequence of E3 ubiquitin-protein ligase XIAP (Homo sapiens) (P98170 whole entry, looked up): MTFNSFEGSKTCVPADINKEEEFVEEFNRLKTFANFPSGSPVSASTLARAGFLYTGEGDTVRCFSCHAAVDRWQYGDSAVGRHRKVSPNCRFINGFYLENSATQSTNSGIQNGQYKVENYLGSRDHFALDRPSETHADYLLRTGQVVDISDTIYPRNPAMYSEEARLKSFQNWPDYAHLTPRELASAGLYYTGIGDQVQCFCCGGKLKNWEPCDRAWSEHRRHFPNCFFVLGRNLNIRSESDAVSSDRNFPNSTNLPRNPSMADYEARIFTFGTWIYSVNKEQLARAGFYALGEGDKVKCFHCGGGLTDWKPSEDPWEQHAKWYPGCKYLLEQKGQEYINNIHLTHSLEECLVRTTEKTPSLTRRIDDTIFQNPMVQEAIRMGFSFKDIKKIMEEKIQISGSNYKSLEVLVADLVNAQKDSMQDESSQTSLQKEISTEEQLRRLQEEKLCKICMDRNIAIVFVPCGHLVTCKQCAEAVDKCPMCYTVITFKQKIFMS

| SMILES | z-score [1] | z-score [2] | z-score [3] | composite z-score [4] | z-score [5] | z-score [6] | z-score [7] | z-score [8] | z-score [9] | composite z-score [10] |
| --- | --- | --- | --- | --- | --- | --- | --- | --- | --- | --- |
| COCCOC(=O)N1C(=O)[C@@]2(c3cc(C#CCNC(N)=O)ccc31)[C@H](C(=O)N1CCN(c3ncccn3)CC1)[C@H]1C(=O)O[C@H](c3ccccc3)[C@H](c3ccccc3)N1[C@@H]2c1ccc(O)cc1 | -0.203 | -0.171 (inactive) | 0.0034 (inactive) | 0.386 (inactive) | 1.13 (inactive) | -0.34 (inactive) | 0.589 (inactive) | 1.15 (inactive) | 0.436 | -0.0129 |
| COCCOC(=O)N1C(=O)[C@@]2(c3cc(C#CCNC(N)=O)ccc31)[C@H](c1ccc(O)cc1)N1[C@H](c3ccccc3)[C@H](c3ccccc3)OC(=O)[C@H]1[C@@H]2C(=O)N1CCc2cc(OC)c(OC)cc2C1 | -0.328 | 1.66 (inactive) | -0.202 (inactive) | 1.38 (inactive) | 0.902 (inactive) | 2.24 (inactive) | -0.0681 (inactive) | -0.119 (inactive) | -0.242 | 0.171 |
| C=CCOC(=O)[C@H]1[C@@H]2C(=O)O[C@@H](c3ccccc3)[C@@H](c3ccccc3)N2[C@@H](c2ccc(OCCOC(=O)[C@H]3C[C@H]4C(=O)NCC(=O)N4[C@H]3c3cccc(OCCO)c3)cc2)[C@]12C(=O)Nc1ccc(I)cc12 | -0.199 | 1.18 (inactive) | 0.265 (inactive) | 0.603 (inactive) | 1.88 (inactive) | 1.5 (inactive) | -0.274 (inactive) | 0.765 (inactive) | 0.973 | 0.0431 |
| COCCOC(=O)N1C(=O)[C@@]2(c3cc(C#CCC(C(=O)OC)C(=O)OC)ccc31)[C@H](C(=O)N1CCc3cc(OC)c(OC)cc3C1)[C@H]1C(=O)O[C@H](c3ccccc3)[C@H](c3ccccc3)N1[C@@H]2c1ccccc1OCCO | 1.11 | 1.48 (inactive) | 0.328 (inactive) | -1.23 (inactive) | 1.68 (inactive) | 1.3 (inactive) | 0.414 (inactive) | -0.186 (inactive) | 0.637 | -0.226 |
| COCCOC(=O)N1C(=O)[C@@]2(c3cc(C#CCCO)ccc31)[C@H](C(=O)N1CCN(c3ncccn3)CC1)[C@H]1C(=O)O[C@H](c3ccccc3)[C@H](c3ccccc3)N1[C@@H]2c1ccc(OCCO)cc1 | 0.739 | 2.7 (inactive) | -0.632 (inactive) | -0.486 (inactive) | 1.17 (inactive) | 2.75 (inactive) | -0.77 (inactive) | -0.548 (inactive) | 0.555 | 0.0432 |
| CO[C@H]1O[C@H](CO)[C@@H](OC(=O)Nc2ccccc2)[C@@H]2OC(=O)[C@@H](Cc3ccccc3)C/C=C/C[C@H](Cc3ccccc3)C(=O)O[C@@H]12 | -0.472 | 0.153 (inactive) | -2.22 (inactive) | -1.38 (inactive) | 0.0126 (inactive) | 1.04 (inactive) | -0.409 (inactive) | 0.582 (inactive) | -0.381 | 0.381 |
| O=C(O)C1=CC[C@H]2C(=O)N(c3ccccc3)C(=O)[C@@H]12 | -0.0581 | 1.53 (inactive) | -0.849 (inactive) | 0.609 (inactive) | 0.477 (inactive) | 1.6 (inactive) | -0.897 (inactive) | -0.453 (inactive) | -1.24 | 0.997 |
| CN1C(=O)C2C=CC(C(O)COCc3ccccc3)N(Nc3ccc([N+](=O)[O-])cc3[N+](=O)[O-])C2C1=O (stereo not given) | -0.473 | -2.33 (inactive) | -0.407 (inactive) | -0.42 (inactive) | 0.558 (inactive) | 0.288 (inactive) | -0.143 (inactive) | -0.445 (inactive) | -0.143 | 0.12 |
| CC(C)N1C(=O)[C@@]2(Cc3ccccc31)c1ccccc1C(=O)N(Cc1ccccc1C(F)(F)F)[C@H]2c1ccc(CO)cc1 | 0.0887 | 0.407 (inactive) | 0.0922 (inactive) | -18 (active) | 0.146 (inactive) | -0.107 (inactive) | -0.0949 (inactive) | -0.818 (inactive) | 0.566 | 0.0377 |
| CC1CC/C=C\[C@H]2OC34C=CCN(C(C)C)C(=O)[C@H]3N(C(C)CO)C(=O)[C@@H]4C2C(=O)O1 (stereo not given in full) | 0.741 | 0.306 (inactive) | 1.05 (inactive) | -0.0766 (inactive) | 2.9 (inactive) | 0.477 (inactive) | 0.355 (inactive) | 0.553 (inactive) | 0.832 | 0.0345 |
| CC(C)c1ccc(NN2C(C(O)C3CCCCC3)C=CC3C(=O)N(c4ccccc4)C(=O)C32)cc1 (stereo not given) | -0.454 | -0.618 (inactive) | -1.12 (inactive) | -0.74 (inactive) | 1.52 (inactive) | 0.409 (inactive) | -0.148 (inactive) | 0.51 (inactive) | -0.675 | 0.0471 |
| CCCCN1CC=CC23O[C@@H]4/C=C\CCC(C)OC(=O)C4[C@H]2C(=O)N(CCO)[C@@H]3C1=O (stereo not given in full) | 1 | 0.256 (inactive) | 0.498 (inactive) | -0.252 (inactive) | 0.0279 (inactive) | -0.348 (inactive) | 0.32 (inactive) | -0.178 (inactive) | 0.82 | 0.0026 |
